# HTT aggregate – inhibitors of mutant huntingtin aggregate formation in PC12 cells; PC12 HttQ103-GFP aggregates, Acumen cytometry, 40 h; Potency, µM (doses to about 46.1 µM), inactives show top-dose activity change, negative = inhibition, usual class: inhibitors; 1.1% of 220,000 active; AID 1688; note: potency is the fitted concentration of half-maximal effect; % is set by controls: 0 for no effect and ±100 for the full control effect; nearly all actives have a fitted effect of over 60% in size
#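 Quantitative HTS on tebufenozide-induced (100 nM) PC12 cells stably expressing polyQ103 Huntingtin exon 1–GFP. Reduction of bright GFP aggregates, detected by laser scanning cytometry after lysis, identified actives across the titration.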
# ALDH1A1 block – blocks purified human ALDH1A1 activity. P00352. Purified ALDH1A1, NADH fluorescence, propionaldehyde substrate. Potency, µM (top dose mostly 75.3 µM), for inactives: top-dose activity, negative = inhibition, usual class: inhibitors. 7.3% of 220,000 active; active = well fitted inhibition curve with a large enough effect, not every such curve was filed as active; inconclusive = small, poorly fitted or top-dose-only effect, or another doubt; inactive = no such curve, though single readings can be large or run the other way;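 note: potency is the fitted concentration of half-maximal effect; plate controls were no enzyme wells and a reference inhibitor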
# Target sequence (P00352 whole entry, looked up): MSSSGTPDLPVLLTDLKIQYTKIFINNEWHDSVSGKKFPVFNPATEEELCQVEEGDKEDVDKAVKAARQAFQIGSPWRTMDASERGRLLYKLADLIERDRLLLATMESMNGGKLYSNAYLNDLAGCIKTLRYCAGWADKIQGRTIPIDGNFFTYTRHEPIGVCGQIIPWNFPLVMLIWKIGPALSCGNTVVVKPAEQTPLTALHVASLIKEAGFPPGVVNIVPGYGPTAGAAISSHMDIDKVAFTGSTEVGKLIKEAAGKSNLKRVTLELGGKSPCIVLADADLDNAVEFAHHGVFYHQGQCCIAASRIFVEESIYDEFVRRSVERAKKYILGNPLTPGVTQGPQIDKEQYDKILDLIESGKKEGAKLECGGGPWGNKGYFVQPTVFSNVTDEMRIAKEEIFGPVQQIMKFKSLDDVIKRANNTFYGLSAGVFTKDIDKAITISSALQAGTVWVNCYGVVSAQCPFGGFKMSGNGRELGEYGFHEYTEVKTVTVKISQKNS
# HPGD block – blocks human HPGD enzyme activity; Potency, µM, inactives show at the top dose activity change, negative = inhibition, usual class: inhibitors; 4.3% of 150,000 active; P15428; purified HPGD, NADH fluorescence kinetic, PGE2 substrate; active = well fitted inhibition curve with a large enough effect, not every such curve was filed as active; inconclusive = small, poorly fitted or top-dose-only effect, or another doubt; inactive = no such curve, though single readings can be large or run the other way; note: potency is the fitted concentration of half-maximal effect; % is set by controls: 0 for no effect and ±100 for the full control effect
#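 20 nM HPGD preincubated 15 min at room temperature with compound in 50 mM Tris-HCl pH 8, 0.01% Tween 20. Started with 1 mM NAD+ and 30 uM prostaglandin E2; NADH fluorescence (360/450 nm) read 5 times over 30-s intervals, last minus first.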
# HTT ATP protect – Huntington cell model cytoprotection by ATP luminescence; PC12 HTT-Q103 induced, cytoprotection, ATP luminescence, 40 h; Potency, µM (doses to about 56.4 µM), inactives show cytoprotection (ATP increase), actives largely listed as activators; 0.14% of 230,000 active; AID 1471; note: potency is the fitted concentration of half-maximal effect; % of control where 0% means no effect; nearly all actives have a fitted effect of over 45% in size
#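 Readout: ATPlite luminescence (ATP level). Model: stable PC12, inducible Htt exon1 Q103-GFP. Inducer: tebufenozide, 100 nM final. Compounds: dose series. No G418 in medium.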
# IMPase Li inh – IMPase inhibition in cells with lithium potentiation | CHO-M1 cells, IP1 TR-FRET (IP-One), carbachol + lithium | Potency, µM (highest dose often 59.4 µM), for the others: at the highest dose activity, negative = IMPase inhibition, most hits filed as inhibitors | 0.35% of 210,000 active;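 note: IP1 builds up when IMPase is blocked and the TR-FRET signal falls; potency is the fitted concentration of half-maximal effect; plate controls were basal vehicle for no effect and high inhibitor control for full effect; nearly all actives have a fitted effect of over 50% in size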
#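 Concentration–response in CHO-M1 cells, lithium-potentiated; 30 min at 37C. IP1 detected by competitive TR-FRET after 10 min lysis at RT. Hill-fitted AC50.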
# IMPase inh – membrane-permeable compound that blocks inositol monophosphatase; P97697; CHO-M1 cells, IP1 accumulation, HTRF TR-FRET ratio; inhibition (IP1 accumulation), % at 46.1 µM; 120,000 tested, under 10 active; AID 901; active = well fitted curve in the direction sought with a large enough effect in the signal ratio, not every such curve was filed as active; inconclusive = small, poorly fitted or top-dose-only effect, or a change in a side signal; inactive = no such curve, though single readings can be large or run the other way; the % refers to the signal ratio;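 note: cells stimulated with carbachol in lithium chloride buffer; plate controls were DMSO basal wells for no effect and reference inhibitor wells for full effect; higher means more IMPase inhibition seen as more IP1 and lower FRET ratio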
# Target sequence (P97697 whole entry, looked up): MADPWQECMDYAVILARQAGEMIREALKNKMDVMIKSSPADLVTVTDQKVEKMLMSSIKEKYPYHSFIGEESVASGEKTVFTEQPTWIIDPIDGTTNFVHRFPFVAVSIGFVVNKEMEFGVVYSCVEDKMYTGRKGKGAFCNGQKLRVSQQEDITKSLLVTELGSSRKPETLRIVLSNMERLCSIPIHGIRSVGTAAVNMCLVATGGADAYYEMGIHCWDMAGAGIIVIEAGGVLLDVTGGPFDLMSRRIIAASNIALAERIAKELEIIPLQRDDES
#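 Carbachol-driven Gq signalling in CHO-M1 cells (2000/well) generates IP1. Compounds that block IMPase raise IP1 and so reduce the FRET signal from Eu-anti-IP1 and d2-IP1 after a 10 min room-temperature lysis.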
# Starred values were filed as active, the others as inactive; ? = inconclusive; . = no result given; [ ] = remark or other dose. The list is not random: actives were taken first. Their share in the collection is about 9.4%. Unless noted, calls come from the whole dose curve; as a rule, active = well fitted curve in the direction sought with a large enough effect; inconclusive = small, poorly fitted or top-dose-only effect, or another doubt; inactive = no such curve, though single readings can be large; an effect the other way counts as inactive or inconclusive.
SMILES,HTT aggregate,ALDH1A1 block,HPGD block,HTT ATP protect,IMPase Li inh,IMPase inh
Cc1cc(C)c(NC(=O)c2ccc(CN3CCc4ccccc4C3)cc2)c(C)c1,?,3%,0%,-21%,38%[38.3 µM],16
CCN(CC)CC(=O)Nc1ccc2c(c1)Nc1ccccc1CC2,-1%,20µM*,-17%,-46%[0.074 µM],-4%[38.3 µM],2
CCOc1ccc(/C=C/C(O)=C2/C(=O)N(C)C3(C)CC2c2ccccc2O3)cc1OC (stereo not drawn),?,?,.,-56%,14%,.
COc1cc2c(cc1NC(=O)CSc1ccccn1)oc1ccccc12,-17%,7%,-3%,-36%,7%[38.3 µM],5
CC(On1nnc2ccccc21)C(=O)N1CCN(Cc2ccccc2)CC1 (stereo not drawn),?,-7%,.,0.71µM*,-5%,.
Cc1cc(F)ccc1S(=O)(=O)Nc1ccc2oc3c(c2c1)CC(C)CC3 (stereo not drawn),.,.,.,.,.,13
COc1cc(C=O)ccc1O,.,25µM*,-15%,-8%[1.9 µM],5%,-5
CCOC(=O)C1=C(Cc2ccc(OC)cc2)C(=O)c2ccccc2C1=O,?,?,32µM*,-26%,38%[38.3 µM],9
CN(c1ccc(O)cc1)c1nc(-c2ccccc2)cs1,-4%,9%,16µM*,-65%[10 µM],20%,.
Cc1ccc(C2/C(=C(/O)c3cnn(-c4ccccc4)c3C)C(=O)C(=O)N2CCN2CCOCC2)o1 (stereo not drawn),17%,7.9µM*,-18%,-46%,17%[38.3 µM],3
CCOC(=O)c1ccc(NC(=S)NCCc2ccccc2)cc1,-28%,?,.,-28%,.,1
Cc1ccc(Oc2ccc(NC(=O)c3ccco3)cc2)cc1,22µM*,?,?,-25%,-1%[38.3 µM],6
COC(=O)[C@@]1(Cc2ccccc2)[C@H]2c3cc(C(=O)N4CCCC4)[nH]c3C[C@H]2CN1C(=O)c1ccccc1,.,-3%,-7%,-5%,1%,.
O=C1C2=CC[C@H]3C(=O)N(Cc4ccc5c(c4)OCO5)C(=O)[C@@H]3[C@@H]2[C@H](O)[C@@H]2O[C@H]12,.,3%[13.5 µM],.,?,.,.
COc1ccc(NC(=O)C2CCC(CNS(=O)(=O)c3ccc(Br)s3)CC2)c(OC)c1 (stereo not drawn),.,.,.,.,.,12
Cc1nn(Cc2ccc(Cl)c(Cl)c2)c(C)c1NC(=O)c1cc(CC(C)C)on1,10µM*,?,-13%,15%,33%[38.3 µM],17
CC1CCc2sc(C(=O)NN)cc2C1 (stereo not drawn),-1%,7.1µM*,.,-21%,-5%,.
CCOC(=O)c1[nH]c2c(c1Cc1ccccc1OC)C(=O)CC(c1ccccc1)C2 (stereo not drawn),.,.,.,.,.,2
O=c1[nH]ncc(N2CCCCC2)c1Cl,-15%,-4%,-9%,.,-3%,.
Cc1ccc(OCC(=O)NCc2ccco2)cc1C,14%,?,20µM*,-16%,10%[38.3 µM],-3
CCCCCCN(C(=O)CCCCCN1C(=O)NC(c2ccccc2-c2ccccc2)C(C(=O)OCc2ccccc2)=C1C)C(C(=O)NCCCC)c1ccc(OCC(=O)OC)c(C(=O)OC)c1 (stereo not drawn),.,35µM*,-12%,7%,6%,.
COCCn1c(-c2ccc(-c3ccc([N+](=O)[O-])cc3Br)o2)nc2c1c(=O)[nH]c(=O)n2CC(C)C,6%,16µM*,.,8%[10 µM],6%,.
Cc1cccn2c(=O)c(C=O)c(N3CCCCCC3)nc12,?,11µM*,-24%,9%,14%[38.3 µM],0
O=S(=O)(c1ccc2c(c1)OCCO2)N1CCC(c2nc3ccccc3[nH]2)CC1,-9%,6%,0%,-23%[10 µM],17%[38.3 µM],2
O=C(CSc1ccc2ccccc2n1)c1ccc2c(c1)OCO2,-5%,?,8.9µM*,-24%,35%[38.3 µM],16
SMILES,HTT aggregate,ALDH1A1 block,HPGD block,HTT ATP protect,IMPase Li inh,IMPase inh
COCCNc1nc(-c2cc(C)n(CCc3ccc(OC)cc3)c2C)cs1,-18%,10µM*,.,-34%,9%,.
CCCN1Cc2cccc(C(=O)NCc3ccc(C)cc3)c2C1=O,0%,-7%,.,-33%,-2%,.
CCCCCCNc1ncnc2c1sc1nc(N3CCOCC3)c3c(c12)CCCC3,.,.,.,.,.,-3
Clc1cccc(-c2nnc3n2CCCCC3)c1,-20%,3%,.,0%[10 µM],-6%,.
COc1ccc(-c2nc3ccccc3o2)cc1NC(=O)c1ccc(-c2cccc(Cl)c2C)o1,.,.,.,.,.,-6
CCCc1nc(SCC(=O)N2CCC(Cc3ccccc3)CC2)c2c(=O)n(C)c(=O)n(C)c2n1,25µM*,18µM*,-17%,-26%,51%[38.3 µM],4
COc1cc(C=O)ccc1OCCOc1ccccc1[N+](=O)[O-],-6%,?,?,.,-1%,.
Cc1ccc(NC(=O)CCSCCC(=O)Nc2ccc(C)c(C)c2)cc1C,-25%,18µM*,-24%,-7%,-17%[38.3 µM],3
Cc1ccc2c(c1)C(=O)C(=O)N2CC(=O)OC(C)C,6%,0.079µM*,1%,-6%,-5%[38.3 µM],-13
CC(NC(=O)c1ccc(Br)cc1)c1ccccc1 (stereo not drawn),-1%,11µM*,-6%,.,0%,.
CC(C)OC(=O)c1nn2c(C(F)(F)F)cc(-c3ccco3)nc2c1Cl,9%,?,-18%,-5%[10 µM],-6%,4
CCOC(=O)c1c(NC(=S)NCC2CCCO2)sc(C)c1C (stereo not drawn),4%,18µM*,.,-23%,-8%,.
Cc1ccc(-c2[nH][nH]c(=O)c(=O)c2N=Nc2ccccc2)cc1,25%[9.22 µM],.,.,-4%[10 µM],.,.
COc1ccc(S(=O)(=O)NC(C)CCc2ccccc2)cc1 (stereo not drawn),-9%,0.63µM*,.,-11%,8%,.
COc1ccc(NC(=O)c2ccco2)cc1NC(=O)c1ccc(OC(C)C)cc1,.,.,.,.,.,7
Cc1cccc(NC(=O)C2C(c3ccccc3)C2(Cl)Cl)c1 (stereo not drawn),-3%[9.22 µM],25µM*,.,7%[10 µM],19%,.
Cc1ccc(-c2cc(C(=O)NCc3ccccn3)c3ccccc3n2)cc1,-3%,?,?,-17%[10 µM],8%[38.3 µM],-3[1.84 µM]
Cc1cc(NC(=O)CCCS(=O)(=O)c2nc(-c3cccs3)cc(C(F)(F)F)n2)no1,10µM*,?,?,-88%,?,-3
Cc1ccc(O)c(NC(=O)c2ccc(Br)c(S(=O)(=O)N3CCCCC3)c2)c1,.,.,.,.,.,8
C=C1CSc2nc(=O)c3c4c(sc3n21)CCCC4,1%,-15%,14µM*,14%,-4%[38.3 µM],4
CC(=O)C1=C(C)NC(=O)NC1c1ccccc1 (stereo not drawn),-1%,9%,-6%,10%,0%[38.3 µM],2

# Compound activity: PubChem, National Center for Advancing Translational Sciences (NCATS)
